# Measurements from PubChem BioAssay (NCI).
# This is part of a sample that, as a whole, favours compounds with a hit. Of some 83,000 tested, about 20% had one in any assay.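 Testing used 96-well plates and a 48-hour single-concentration exposure. Example: -40 means 40% of the starting cells died.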 A number with no mark means an inactive call. Rule for the calls: active = growth percent below 10; inactive = the rest.
# Test system: HL-60(TB) leukemia
# Assay: NCI-60 one-dose screen, 48 h (100 = growth as untreated, 0 = no growth, -100 = all killed)
# Details: 10 µM unless noted
row,Structure (SMILES),growth
1,O=C(c1nc2ccccc2[nH]1)C1C(c2ccc(F)cc2)C2CC3CCCCC3N2[C@@]12C(=O)Nc1ccc(Cl)cc12 (some centres undefined),33.2%
2,O=C(Cn1cc(CN2C(=O)c3ccccc3S2(=O)=O)nn1)Nc1ccc([N+](=O)[O-])cc1Cl,94.6%
3,CC(=O)c1cccc(Nc2ncnc3ccc(NC(=O)c4ccco4)cc23)c1,122%
4,CCCCCCCCCC(=O)Oc1ccc(/C(=C(/C)Cc2cccc(OC)c2)c2ccc(OCCN(C)C)cc2)cc1,112%
